Most compounds without a hit are left out; they make up all but 1.3% or so of the library.
Mtb hypoxia rep – PubChem AID 1159583; 300,000 tested, 0.1% active; fluorescence inhibition, % (concentration not given with the values); M. tuberculosis hypoxia-regulated fluorescent reporter, fluorescence; in the data active = fluorescence inhibition mostly above about 23%, no sharp cut-off; inactive = mostly below about 17%
Sa ugtP lethal – growth inhibition of ugtP-null S. aureus, primary screen, RN4220 ugtP deletion, OD600 | growth inhibition, % (no concentration beside the values) | 16 h | 330,000 tested, 0.54% active; in the data active = growth inhibition above about 68%;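 also: plate controls were untreated wells for no effect and antibiotic for full effect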
TcdB inh – TcdB glycohydrolase inhibitors, primary screen, biochemical, single point, plate reader | Toxin B (Clostridioides difficile), P18177 | TcdB glycohydrolase enzymatic assay | inhibition, % at 9.99 µM | 350,000 tested, 0.24% active | AID 652162, 2013; in the data active = inhibition above about 10%
PfHsp40 yeast – rescue of yeast from PfHsp40 toxicity, primary screen, S. cerevisiae, ATP luminescence; 340,000 tested, 0.68% active; S. cerevisiae expressing PfHsp40, growth rescue; AID 504582, 2011; growth rescue, % at 12.5 µM; in the data active = growth rescue above about 28%, passing the limit was not always enough;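 also: yeast W303a lacking pdr1 and pdr3 grown in galactose medium; growth measured after three days at 30 °C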
MazEF act – activators of E. coli MazEF toxin-antitoxin RNase, primary screen, biochemical, fluorescence, uHTS | FAM/BHQ RNA-DNA oligo cleavage fluorescence, 5 h | activation, % at 20 µM | 350,000 tested, 0.32% active; in the data active = activation above about 50%
Sa RN4220 lethal – growth inhibition of S. aureus RN4220, primary screen, OD600 | 16 h | inhibition, % (no concentration beside the values) | 330,000 tested, 0.33% active | AID 1259311, 2017; in the data active = inhibition above about 85%;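 also: plate controls were untreated cells for no effect and reference antibiotic for full effect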
Numbers without * were called inactive; ? = inconclusive; / = no result given.

SMILES	Mtb hypoxia rep	Sa ugtP lethal	TcdB inh	PfHsp40 yeast	MazEF act	Sa RN4220 lethal
C=CCOC(=O)C1=C(C)NC(SC)=C(C#N)C1c1ccc(OCC)cc1 (configuration not stated)	-1	91*	0	1	5	-2
Nc1ccc(C2(c3ccc(N)cc3)c3ccccc3-c3ccccc32)cc1	50*	-1	1	0	-1	3
Cc1cccc(OP(=O)(NCc2ccccc2)Oc2cccc(C)c2)c1	13	-16	0	118*	0	-3
COc1ccc(-c2ccc3c(c2)O[C@H](CN(C)C(C)=O)[C@H](C)CN([C@H](C)CO)S3(=O)=O)cc1	/	/	-9	/	/	/
CCOC(=O)c1ccc(N=c2sc(C(=O)OC)cc(=O)n2Cc2ccco2)cc1	3	-9	0	2	7	-11
C[C@H]1[C@H](C)CC[C@]2(C(=O)O)CC[C@]3(C)C(=CC[C@@H]4[C@@]5(C)CC[C@H](O)C(C)(C)[C@@H]5CC[C@]43C)[C@H]12	/	/	1	-2	-5	/
Cc1ccccc1NN=Cc1sc(=O)n(Cc2cccc(C(=O)O)c2)c1Cl	5	-4	/	/	/	3
CCCCCCC[C@@H](C/C=C/CCC(=O)N(C)C/C(=C/Cl)C/C(=C\C(=O)N1C[C@H](O)CC1=O)OC)OC	-4	-16	1	54*	20	2
CCOC(=O)NC(=O)CSc1ccccn1	6	-2	0	-1	-3	3
O=C1NC(=S)N(C2CC2)C(=O)/C1=C/c1ccc2c(c1)CCN2CCCCl	10	2	/	63*	22	6
CC(C)NC(=O)Nc1ccc2c(c1)C(=O)N([C@@H](C)CO)C[C@@H](C)[C@@H](CN(C)C(=O)NC(C)C)O2	/	/	0	/	/	/
COCc1cc(C)nc(OCC(=O)NN=Cc2ccco2)c1C#N	7	5	/	/	/	2
CCOc1cccc(-c2c(C(=O)NN=Cc3cccnc3)nnn2-c2nonc2N)c1	11	12	/	/	/	7
Cc1ccc(C2CC2C(=O)NNC(=S)Nc2cccc(C)c2)cc1 (configuration not stated)	-2	8	/	?	5	2
C[C@@H]1CN([C@@H](C)CO)C(=O)c2cc(-c3ccccc3F)cnc2O[C@@H]1CN(C)C(=O)C1CC1	/	/	1	/	/	/
CC[C@]12c3[nH]c4cc(-c5ccco5)ccc4c3CCN1C(=O)[C@@H](CC(=O)NC/C=C(\C)CCC=C(C)C)C[C@@H]2C(=O)N1CCN(C(=O)C2CC2)CC1	-5	-11	0	1	-7	-2
C/C(CC(C)C)=N\NS(=O)(=O)c1ccc(C)c([N+](=O)[O-])c1	/	/	-1	2	68*	/
CN(C)c1nc(-c2ccccc2)nc(-c2ccc(Cl)cc2)c1C#N	17	4	/	0	0	-17
CN(C)c1ccc(N/C=C/C(=O)c2ccccc2)cc1	7	9	/	-1	154*	9
COc1ccc(-c2sc3ccccc3c2-c2ccc(O)cc2)cc1	/	/	1	?	-17	/
COc1ccc(S(=O)(=O)N2CCC(C(=O)NCCC(=O)Nc3ccc(Cl)cc3)CC2)cc1	1	0	1	0	55*	2
COc1ccc(CN(C)C[C@H]2OCCCC[C@H](C)Oc3ccc(NS(=O)(=O)c4ccccc4)cc3C(=O)N([C@@H](C)CO)C[C@H]2C)cc1	/	/	-1	/	/	/
COc1ccc(C(=O)NC(=S)NNC(=O)c2ccccc2C)cc1	-7	12	0	105*	2	38
CCCCCCCCCCOC(=O)Cn1c(COc2ccccc2OC)[n+](C)c2ccccc21	/	/	4	316*	-76	/
O=C(CSc1ccc(-c2ccco2)nn1)N1CCCC1	7	3	1	0	3	3
SMILES	Mtb hypoxia rep	Sa ugtP lethal	TcdB inh	PfHsp40 yeast	MazEF act	Sa RN4220 lethal
Cc1cc(=O)oc(C)c1C(=O)n1nc(C)c2c1CC1C2C1(C)C (configuration not stated)	4	7	/	/	/	10
COC(=O)CCCC1=CC2=C(c3ccccc3)C(=O)C(C)(OC(=O)C3CCCC3)C(=O)C2=CN1CCc1ccccn1 (configuration not stated)	6	0	0	-1	-9	4
O=C(O)C1C(=O)NCC1c1ccccc1 (configuration not stated)	9	4	24*	-1	0	1
O=c1c2oc3nc4c(cc3c2ncn1CCCc1ccccc1)CCCC4	22	-6	11*	0	11	5
CC(Cc1ccccc1)=NNS(=O)(=O)c1ccc([N+](=O)[O-])cc1	3	-3	0	0	88*	14
C=CCOC(=O)C1=CC(C2CCCCC2)CC(OCc2ccc(CO)cc2)O1 (configuration not stated)	8	2	/	/	/	1
NC(=O)[C@@H]1[C@H]2C(=O)O[C@H](c3ccccc3)[C@H](c3ccccc3)N2[C@H](c2ccc(O)cc2)[C@@]12C(=O)Nc1ccccc12	/	/	1	/	/	/
O=C(NN=Cc1ccc([N+](=O)[O-])o1)c1ccccc1NS(=O)(=O)c1cccs1	14	100*	/	/	/	100*
N#Cc1ccc(N2C(=O)[C@@H]3C(C(=O)c4ccc5ccccc5n4)=NN[C@@H]3C2=O)cc1	/	/	0	-1	120*	/
O=[N+]([O-])/C=C/c1cn(Cc2ccc(Cl)cc2)c2ccccc12	11	77	1	-1	-67	90*
NC(=NOC(=O)c1ccncc1)c1cccc([N+](=O)[O-])c1	9	2	/	/	/	2
CCCCOC(=O)C[N+](C)(C)CCOC1CC2CCC1(C)C2(C)C (configuration not stated)	5	89*	1	-1	17	-6
CN1[C@@H]2Cn3c(ccc(-c4cccnc4)c3=O)[C@H]1[C@@H](C(=O)N1CCC(Cc3ccccc3)CC1)[C@@H]2CO	/	/	1	/	/	/
NC(N)=NS(=O)(=O)c1ccc(NC(=S)NC(=O)Cc2ccc(Cl)cc2)cc1	5	88*	0	1	3	4
CCOc1cc(/C=N/O)cc(Br)c1OCc1ccc(Cl)cc1	/	/	/	16	-24	/
O=c1c2c(-c3ccccc3)csc2nc2c3ccccc3c(NCCN3CCOCC3)nn12	41*	60	1	0	-21	91*
O=C(c1cccc(F)c1)N1CC2(C1)[C@@H](c1ccccc1)[C@@H](CO)N2C(=O)C1CCC1	/	/	0	/	/	/
O=c1[nH]c(CN2CCN(c3ccccc3O)CC2)nc2scc(-c3ccccc3Cl)c12	-2	0	-2	29*	-52	2
Cc1cccc(C(=O)NC(=S)Nc2ccccc2C(=O)O)c1	4	-3	-1	1	-28	0
Oc1cc(O)cc(/C=C/c2ccc(O)c(O)c2)c1	/	/	10*	-3	118*	/
COc1cc(C=NNC(=O)c2ccccc2-n2cccc2)ccc1O	8	7	13*	0	-12	2
COc1cccc(/C=C2/SC(=S)N(CC(=O)NNC(=O)c3ccccc3O)C2=O)c1	6	47	-1	155*	11	40
O=C1CCCc2c1ccc1ccccc21	9	0	1	29*	0	7

Screening results deposited in PubChem BioAssay by several laboratories.
